Seven molecules from PubChem BioAssay (Tox21) can be followed below.

Assay [1] in a line: qHTS assay for small molecule agonists of the p53 signaling pathway (AID 651631; calls by dose curve; also: nearly all actives have a fitted effect of over 15% in size; also: potency is read from the fitted curve at half-maximal effect). The gist of the method:
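HCT-116 p53RE-bla reporter line, 16 h compound treatment at 37 °C, then fluorescence after 2 h with B/G FRET substrate.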
(In qHTS, concentration-response curves come from the screen itself.)

Assay [2] is described as follows: qHTS assay for small molecules that induce genotoxicity in human embryonic kidney cells expressing luciferase-tagged ATAD5 (AID 651632). Also: nearly all actives have a fitted effect of over 15% in size. Also: potency is read from the fitted curve at half-maximal effect. The gist of the method:
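Concentration-response screen for ATAD5 upregulation in HEK293T luciferase reporter cells; 16 hr treatment at 37C, then luminescence after 30 min with Amplite at room temperature.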

A short description of assay [3]: qHTS assay for small molecule agonists of the p53 signaling pathway - cell viability (AID 651633; calls by dose curve; also: nearly all actives have a fitted effect of over 30% in size; also: potency is read from the fitted curve at half-maximal effect;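 as to activity change, negative = cytotoxicity: p53RE-bla HCT reporter cells with a stable beta-lactamase p53 reporter; series mostly up to about 83 µM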). The gist of the method:
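Viability counter-read: CellTiter-Glo luminescence (30 min, room temperature) in the same p53RE-bla plates. These plates had been exposed to compounds for 16 h at 37 C.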

The nature of assay [4]: qHTS assay for small molecules that induce genotoxicity in human embryonic kidney cells expressing luciferase-tagged ATAD5 - cell viability (AID 651634; calls by dose curve; also: nearly all actives have a fitted effect of over 25% in size; also: potency is read from the fitted curve at half-maximal effect). The gist of the method:
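15.5 hr compound or vehicle exposure of HEK293T cells expressing luciferase-tagged ATAD5 at 37C; live-cell protease activity is read by fluorescence after 30 min of CellTiter-Fluor.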

Assay [5] can be described thus: qHTS assay for small molecule disruptors of the mitochondrial membrane potential - cell viability (AID 720634; calls by dose curve; also: nearly all actives have a fitted effect of over 20% in size; also: potency is read from the fitted curve at half-maximal effect;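 as to activity change, negative = cytotoxicity: human HepG2 liver cancer cells; series mostly up to about 83 µM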). The gist of the method:
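In this qHTS format, HepG2 cells plated overnight were pinned with compound, incubated 1 hr, and assayed for ATP luminescence with CellTiter-Glo after m-MPI dye addition.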

A short description of assay [6]: qHTS assay to test for compound auto fluorescence at 590 nm (red) in HepG2 cells (AID 720674). The gist of the method:
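1 hr compound incubation on HepG2 cells, 37 C, 5% CO2; plate read ex 540 nm / em 590 nm; intensities reported as Rose Bengal sodium equivalents.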

A short description of assay [7]: qHTS assay to test for compound auto fluorescence at 535 nm (green) in HepG2 cells (AID 720675).
Assay [8] in a line: qHTS assay to test for compound auto fluorescence at 460 nm (blue) in HEK293 cells (AID 720678). The gist of the method: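 HEK293 cells (2,000 per well, medium with 10% dialyzed FBS) attached for 4-5 hr at 37C, then received compound and stood overnight at 37C, 5% CO2. Blue fluorescence was read at Ex/Em 405/460 nm and expressed relative to triamterene.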
Assay [9] can be described thus: qHTS assay to test for compound auto fluorescence at 590 nm (red) in HEK293 cells (AID 720679). The gist of the method:
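HEK293 cells (2,000/well, medium with 10% dialyzed FBS) attached for 4-5 hr at 37C, received 23 nL compound and were incubated overnight at 37C, 5% CO2. Red fluorescence was then read at 540/590nm Ex/Em, referenced to Rose Bengal sodium.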

Assay [10] in a line: qHTS assay to test for compound auto fluorescence at 535 nm (green) in HEK293 cells (AID 720680).
Assay [11] in a line: qHTS assay to test for compound auto fluorescence at 460 nm (blue) in HEK293 cell free culture (AID 720681). An outline of the steps:
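Blue fluorescence (Ex 405/Em 460 nm, triamterene-equivalent) was read immediately after pin transfer of compound or DMSO into medium (DMEM, 10% FBS) without cells.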

The nature of assay [12]: qHTS assay to test for compound auto fluorescence at 535 nm (green) in HEK293 cell free culture (AID 720682). The gist of the method:
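Steps: dispense DMEM/10% FBS into empty wells; pin in compound or DMSO; measure fluorescence at 485/535 nm. Values are fluorescein equivalents.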

Assay [13] can be described thus: qHTS assay to test for compound auto fluorescence at 590 nm (red) in HEK293 cell free culture (AID 720683). An outline of the steps:
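Red-channel autofluorescence of compounds in culture medium (DMEM, 10% FBS), no cells, measured at 540/590 nm. Rose Bengal sodium is the reference fluorophore for equivalence.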

Assay [14] is described as follows: qHTS assay to test for compound auto fluorescence at 460 nm (blue) in HepG2 cell free culture (AID 720685). The gist of the method: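 Cell-free plates of MEM plus 10% FBS received 23 nL compound or DMSO vehicle; blue-channel (405/460 nm) intensity scored against triamterene as reference fluorophore.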
The nature of assay [15]: qHTS assay to test for compound auto fluorescence at 535 nm (green) in HepG2 cell free culture (AID 720686).
A short description of assay [16]: qHTS assay to test for compound auto fluorescence at 460 nm (blue) in HepG2 cells (AID 720687). The gist of the method: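 Blue-channel autofluorescence (Ex/Em 405/460 nm, triamterene-equivalent) was measured after 1 hr compound exposure at 37 C, 5% CO2. Cells were HepG2, plated overnight at 37 C in MEM plus 10% FBS.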
Assay [17] is described as follows: qHTS assay for small molecule disruptors of the mitochondrial membrane potential (AID 720635). Also: potency is read from the fitted curve at half-maximal effect. An outline of the steps:
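Mitochondrial membrane potential tracked with Mito-MPS dye, red aggregates (ex 540/em 590 nm) against green monomers (ex 490/em 535 nm). Compound treatment 1 hr at 37C, dye 30 min in HepG2.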

The nature of assay [18]: qHTS assay to test for compound auto fluorescence at 590 nm (red) in HepG2 cell free culture (AID 720684). The gist of the method:
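Cell-free; medium MEM + 10% FBS; compound or DMSO added by pintool; read Ex 540/Em 590 nm; Rose Bengal sodium as red reference fluorophore.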

Assay [19] has as its target Glucocorticoid receptor (Homo sapiens) (UniProt P04150). Description: qHTS assay to identify small molecule antagonists of the glucocorticoid receptor (GR) signaling pathway (AID 720692; active = well fitted inhibition curve with a large enough effect in the signal ratio in the repeat runs, not every such curve was filed as active; the % refers to the signal ratio; also: potency is read from the fitted curve at half-maximal effect). The gist of the method: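 Tox21 10K library screened in concentration-response for blockade of dexamethasone (5 nM final)-induced GRE-bla reporter activity in HeLa cells; 18 h treatment, fluorescence read.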

SMILES strings stand for the structures. A number with no mark means an inactive call. Records with an inconclusive call do not appear. The source made the active and inactive calls. Unless noted, calls follow the shape of the dose curve; as a rule, active = well fitted curve in the direction sought with a large enough effect in the repeat runs; inconclusive = weak or mixed curves; inactive = no such curve, though single readings can be large; an effect the other way counts as inactive or inconclusive.
% is scaled to controls: 0 for no effect and ±100 for the full control effect.

Glucocorticoid receptor (Homo sapiens), sequence (P04150 whole entry, looked up): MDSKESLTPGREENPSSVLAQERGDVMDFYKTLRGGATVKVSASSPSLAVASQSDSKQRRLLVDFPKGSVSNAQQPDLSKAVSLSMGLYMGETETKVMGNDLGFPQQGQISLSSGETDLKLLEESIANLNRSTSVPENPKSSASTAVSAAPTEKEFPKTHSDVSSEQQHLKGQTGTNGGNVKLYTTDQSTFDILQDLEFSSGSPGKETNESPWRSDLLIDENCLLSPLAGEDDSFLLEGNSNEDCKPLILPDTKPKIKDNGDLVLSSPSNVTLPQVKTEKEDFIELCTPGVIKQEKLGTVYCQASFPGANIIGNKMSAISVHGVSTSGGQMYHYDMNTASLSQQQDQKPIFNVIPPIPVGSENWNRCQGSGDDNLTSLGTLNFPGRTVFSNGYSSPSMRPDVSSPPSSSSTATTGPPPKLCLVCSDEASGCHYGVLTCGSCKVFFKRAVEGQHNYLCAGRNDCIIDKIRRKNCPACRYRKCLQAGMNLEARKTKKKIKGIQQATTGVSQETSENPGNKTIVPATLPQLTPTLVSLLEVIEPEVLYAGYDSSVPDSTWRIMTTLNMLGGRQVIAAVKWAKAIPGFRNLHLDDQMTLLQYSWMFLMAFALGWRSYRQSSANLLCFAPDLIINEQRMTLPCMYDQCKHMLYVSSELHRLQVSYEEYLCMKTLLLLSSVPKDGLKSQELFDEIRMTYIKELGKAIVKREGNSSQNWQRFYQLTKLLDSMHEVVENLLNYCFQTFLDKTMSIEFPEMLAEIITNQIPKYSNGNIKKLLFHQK

`CC(=O)C(Cl)C(=O)N(C)C` (centres undefined): the Potency entry in [1], in [2], in assay [3], in assay [4], in assay [5] and in assay [7] was “inactive” each time. The Potency result in assay [8], in assay [11], in assay [14], in [15] and in assay [16] was “inactive” in each case. Moreover, the molecule was called inactive in assay [6], in [9], in assay [10], in assay [12] and in assay [13].

Consider `CC(O)C(=O)[O][Hg][c]1ccccc1` (centres undefined), for which the Potency in assay [1] was 545 nM (active); in assay [2], 96.9 nM (active); in [3], 217 nM (active); in assay [4], 969 nM (active); in assay [5], 5450 nM (active); in assay [17], 2730 nM (active). For the same molecule, the molecule was classed as inactive in assay [6], in [9], in assay [10], in assay [12], in [13] and in assay [18]. Moreover, the Potency result in [7], in assay [8], in assay [11], in assay [14], in [15] and in [16] was “inactive” each time.

On to `COC(=O)N(OC)c1ccccc1COc1ccn(-c2ccc(Cl)cc2)n1`, for which the Potency in assay [1] is 1720 nM (active); in assay [5] it was 1930 nM (active); in [17], 4860 nM (active). Also, the Potency entry in assay [2], in assay [3], in [4], in assay [7], in [11] and in [14] was “inactive” each time. Also, the Potency entry in assay [15] and in [16] was “inactive” each time. Also, the call in assay [6], in assay [9], in assay [10], in assay [12], in assay [13] and in assay [18] was inactive.

Take `N#Cc1ccc(N(CC(N)=O)CC(F)(F)F)cc1C(F)(F)F`: the Potency result in [1], in assay [2], in assay [3], in assay [4], in assay [5] and in assay [7] was “inactive” in each case. The Potency result in assay [8], in assay [11], in assay [14], in [15] and in assay [16] was “inactive” in each case. The molecule was called inactive in assay [6], in assay [9], in assay [10], in [13] and in assay [18].

Turning to `O=Cc1ccccc1`, the Potency entry in assay [1], in assay [2], in assay [3], in assay [4], in [5] and in assay [17] was “inactive” throughout. Also, the Potency entry in [7], in [8], in [11], in assay [14], in assay [15] and in assay [16] was “inactive” throughout. The outcome in [6], in [10], in assay [12] and in assay [18] was inactive.

As for `Clc1c(Cl)c(Cl)c(Cl)c(Cl)c1Cl`, the activation in [1] was -4.73% [at 8.3 µM]; in assay [2], 3.25% [at 8.08 µM]. Besides, the activity change, negative = cytotoxicity is -24.8% [at 8.08 µM] in [3] and 3.14% [at 8.08 µM] in assay [5]. The activity, negative = cytotoxicity in assay [4] is 8.7% [at 8.08 µM]. Further, the fluorescence, relative to Rose Bengal in assay [6] is -0.0012% [at 3.72 µM]. The results for the fluorescence, % of fluorescein control in assay [7] and in assay [15] were -0.0433% [at 3.72 µM] and -0.0548% [at 3.72 µM], respectively. Besides, the fluorescence, % of fluorescent control was -0.0042% [at 3.72 µM] in assay [9], -0.026% [at 3.72 µM] in assay [11], 0.0528% [at 3.72 µM] in assay [14] and -0.0163% [at 3.72 µM] in [16]. In [10], the fluorescence, % of fluorescein is 0.081% [at 3.72 µM]. Besides, in assay [12], the activity change was 0.0009% [at 3.72 µM]. Also, in assay [18], the fluorescence, % of Rose Bengal was -0.0219% [at 3.72 µM]. For the same molecule, the activity change, negative = inhibition in [19] is -10.3% [at 7.04 µM].

With `CCC[CH2][Sn]([CH2]CCC)([O]C(C)=O)[O]C(C)=O`, the Potency in assay [1] was 1950 nM (active); in assay [4], 1230 nM (active); in assay [17], 15500 nM (active); in assay [19], 350 nM (active). In addition, the Potency entry in [2], in assay [3], in [7], in assay [11], in assay [14] and in assay [15] was “inactive” each time. In addition, the Potency result in [16] is “inactive”. Besides, the molecule was classed as inactive in assay [6], in assay [10], in assay [13] and in [18].
